FMDV antiviral: blocks foot and mouth disease virus; FMDV antiviral cell-based qHTS; Potency, µM (top dose mostly 57.9 µM), most hits filed as inhibitors; 410,000 compounds, 1.2% hits; calls by dose curve; tested in HEK293T cells; also: read-out not given here; nearly all actives have a fitted effect of over 45% in size
MARV entry inh: Marburg virus entry inhibition | Marburg virus pseudotyped entry inhibition, cell reporter | Potency, µM (series often up to 37.8 µM), usual class: inhibitors | 300,000 compounds, 1.8% hits; calls by dose curve; tested in HEK293 cells
HCMV inh: inhibitors of human cytomegalovirus; HFF cells, HCMV-luciferase reporter, 72 h; active compounds read low; activity change, negative = inhibition, % at 57.5 µM; AID 1259415; 410,000 compounds, 4.5% hits; in the data active = activity change below about -60%; inconclusive = no clear call, values can overlap the other calls; inactive = above about -39%
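Cell-based, HFFs, 1000 cells/well, 16 h 37C; cpds in DMSO + HCMV-luc, MOI 1 PFU/cell; 72 h 37C; OneGlo luminescence after 5 min RT; norm. to buffer vs Salinomycin 10uM.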
VACV Venus inh: vaccinia inhibition (Venus reporter). Vaccinia virus Venus reporter expression, fluorescence. Potency, µM (highest dose often 36.5 µM), hits mostly inhibitors. 330,000 compounds, 0.46% hits; calls by dose curve; tested in A549 cells; also: nearly all actives have a fitted effect of over 30% in size
Vaccinia mCherry: inhibitors of vaccinia virus infection (mCherry reporter signal); Vaccinia virus mCherry reporter infection, fluorescence; Potency, µM (series often up to 36.5 µM), actives largely listed as inhibitors; 310,000 compounds, 0.63% hits; calls by dose curve; tested in A549 cells; also: nearly all actives have a fitted effect of over 35% in size
LASV entry inh: blocks Lassa virus binding to or entry into cells. 300,000 compounds, 1.2% hits. AID 540256. Lassa virus pseudotype entry inhibition, cell reporter. Potency, µM (series often up to 37.9 µM), most hits filed as inhibitors; calls by dose curve; tested in HEK293 cells; also: nearly all actives have a fitted effect of over 50% in size
Of the large screens only hits and unclear results are named; the others gave an inactive call; ! = not active in a repeat. In the library only some 6.5% were active in any assay of this set; here they are far more common.

CC(=O)N1CCC2(CC1)C/C(=N\NC(=S)Nc1ccccc1F)c1cc(O)ccc1O2	MARV entry inh inconclusive, HCMV inh -82.4, Vaccinia mCherry inconclusive, LASV entry inh inconclusive
CCOP(=O)(Nc1ccc2c(c1)C(=NNC(N)=S)c1ccccc1-2)OCC	FMDV antiviral 35µM, MARV entry inh inconclusive, VACV Venus inh inconclusive, Vaccinia mCherry 11µM
CCN(CC)S(=O)(=O)c1ccc(-c2nnc(SCc3nnc(-c4ccccc4)o3)o2)cc1	MARV entry inh inconclusive, VACV Venus inh 0.0355µM, Vaccinia mCherry inconclusive, LASV entry inh inconclusive (no result: FMDV antiviral)
COc1ccc(N=NC2=C(O)CC(C)(C)CC2=O)cc1	none
O=C(Cc1ccc(Cl)c(Cl)c1)N1CCCCC1CN1CCCC1 (stereo unspecified)	MARV entry inh 8.91µM, LASV entry inh inconclusive (no result: HCMV inh)
CCN(/C(N)=N/c1nc(C)cc(C)n1)c1ccccc1	none
COc1ccc(-n2c(=O)c3sc4ccccc4c3n(C)c2=O)cc1	none
CCN1CCN(c2cc(C)c3cc(NC(=O)/C=C/c4cccc(Cl)c4)ccc3n2)CC1	MARV entry inh 5.6µM, HCMV inh -101, VACV Venus inh inconclusive, Vaccinia mCherry 11µM
Cc1occc1C(=O)NCCN1Cc2ccccc2OC(c2ccccc2F)C1 (stereo unspecified)	none (no result: MARV entry inh, HCMV inh, LASV entry inh)
C[C@@H](C(=O)NCc1ccccc1)[C@@H]1C[C@@]1(C)[C@@H](NC(=O)OCc1ccccc1)c1ccccc1	Vaccinia mCherry inconclusive, LASV entry inh 7.3µM
O=C(Nc1c(-c2ccc(F)cc2)nc2ccccn12)c1ccccc1F	MARV entry inh inconclusive
COC(=O)c1ccc(NC(=O)CSc2nncn2-c2ccccn2)cc1	HCMV inh -72
O=C(/C=C/c1ccccc1)CC(O)(c1ccccc1)C(F)(F)C(F)F (stereo unspecified)	MARV entry inh inconclusive, HCMV inh inconclusive, LASV entry inh inconclusive (no result: FMDV antiviral)
O=C(CCCn1c(=O)[nH]c2ccsc2c1=O)N1CCN(c2cccc(C(F)(F)F)c2)CC1	FMDV antiviral inconclusive, HCMV inh -105
CC1CCCCN1C(=O)Cc1ccc(Cl)cc1 (stereo unspecified)	none
O=C(Oc1ccnc2cc(Cl)ccc12)N1CCCCCC1	MARV entry inh inconclusive, HCMV inh -100.6, VACV Venus inh inconclusive, LASV entry inh inconclusive (no result: Vaccinia mCherry)
Cc1ccc(N2C(S)=C(C#N)C(=O)NC23CCCCC3)cc1	HCMV inh -60.1
CC1CCCCN1c1ncnc(N)c1[N+](=O)[O-] (stereo unspecified)	HCMV inh -77 (no result: LASV entry inh)
C[C@@H]1CCC2[C@](C)(CO)[C@@H](O)CC[C@]2(C)[C@]12CCC(CO)(CCO)O2 (stereo partly specified)	none (no result: MARV entry inh, HCMV inh, VACV Venus inh, Vaccinia mCherry, LASV entry inh)
CC1CCc2nc3sc4c(c3c(N)c2C1)CCCC4 (stereo unspecified)	MARV entry inh inconclusive, VACV Venus inh inconclusive
CC(C)C(NS(=O)(=O)c1cccc2nsnc12)C(=O)Nc1nc2ccc(Cl)cc2s1 (stereo unspecified)	FMDV antiviral inconclusive, VACV Venus inh inconclusive (no result: LASV entry inh)
O=C1C=C(N(CCO)Cc2ccccc2)c2ccccc2C1=O	FMDV antiviral 14.1µM, MARV entry inh inconclusive, VACV Venus inh inconclusive, Vaccinia mCherry 11.2µM, LASV entry inh 4.47µM (no result: HCMV inh)
Cc1nc(N2CCOCC2)nc(N2CCCCC2C)c1[N+](=O)[O-] (stereo unspecified)	none (no result: MARV entry inh, VACV Venus inh, Vaccinia mCherry, LASV entry inh)
COc1ccc(CCN2C(=O)N(c3cccc(C)c3)C(=O)C2CC(=O)Nc2ccccc2)cc1OC (stereo unspecified)	none
CN(C)C(=O)c1ccc(/C=C/c2ccnc3ccccc23)cc1	none (no result: FMDV antiviral, MARV entry inh, HCMV inh, LASV entry inh)
COC(=O)c1ccc(CN2CCOc3ccc(C(O)c4cccnc4)cc3C2)cc1 (stereo unspecified)	none (no result: MARV entry inh, HCMV inh, LASV entry inh)
COC(=O)C[C@H]1CC[C@@H](NC(=O)Nc2c(C)noc2C)[C@@H](CO)O1	HCMV inh -65.1 (no result: MARV entry inh, LASV entry inh)
O=C(O)c1cccc(NC(=O)c2cc3cc(Br)cc(Br)c3oc2=O)c1	none (no result: MARV entry inh)
O=C(NCCN1CCCCC1)[C@H]1[C@H](CO)[C@H]2Cn3c(cccc3=O)[C@@H]1N2C(=O)C1CC1	none (no result: FMDV antiviral, MARV entry inh, VACV Venus inh, Vaccinia mCherry, LASV entry inh)
CC(NC(=O)C1CCOCC1)c1nnc2n1CCN(Cc1ccc3cccnc3c1)CC2 (stereo unspecified)	none (no result: MARV entry inh, HCMV inh, LASV entry inh)
COc1nc(Oc2ccc(=O)n(-c3ccccc3)n2)nc(N(C)C)n1	none
COC(=O)c1cc2c(c3c4ccccc4n(S(=O)(=O)c4ccc(C)cc4)c13)C(=O)N(CC(C)C)C2	none (no result: FMDV antiviral, MARV entry inh, VACV Venus inh, Vaccinia mCherry, LASV entry inh)
COc1ccc(/C=C/C(=O)c2cc(F)ccc2OC(=O)c2ccccc2)cc1OC	FMDV antiviral 28µM, MARV entry inh inconclusive, HCMV inh -97, VACV Venus inh inconclusive, Vaccinia mCherry inconclusive, LASV entry inh inconclusive
COC(=O)[C@@H]1CCCN1Cc1ccc2c(c1)CN(Cc1nccs1)CCO2	none (no result: MARV entry inh, HCMV inh, LASV entry inh)
CNc1ccc(/C=C2\C=Cc3ccccc32)cc1I	none (no result: FMDV antiviral, MARV entry inh, HCMV inh, LASV entry inh)
C(=C1c2ccccc2Oc2ccccc21)c1ccccc1	none (no result: FMDV antiviral, MARV entry inh, HCMV inh, LASV entry inh)
COc1ccc(-c2csc(N(CCCN(C)C)C(=O)c3ccc(OC)c(OC)c3)n2)cc1	FMDV antiviral inconclusive (no result: MARV entry inh, LASV entry inh)
O=S(=O)(c1ccc(-c2nnc(SCc3nnc(-c4ccccc4)o3)o2)cc1)N1CCCC1	none (no result: VACV Venus inh, Vaccinia mCherry)
CCOc1ccc(Nc2nc(Nc3ccc(OCC)cc3)nc(N3CCOCC3)n2)cc1	MARV entry inh inconclusive
C#CCn1c(=NC(=O)c2ccc(S(=O)(=O)N3CCc4ccccc4C3)cc2)sc2cc(S(N)(=O)=O)ccc21	MARV entry inh 14.1µM, VACV Venus inh 7.94µM, Vaccinia mCherry 6.31µM, LASV entry inh 9.2µM (no result: HCMV inh)

Source: PubChem (National Center for Advancing Translational Sciences (NCATS))
